# Reference: PubChem BioAssay AID931 (National Center for Advancing Translational Sciences (NCATS), 2007)
# Inconclusive results are not listed. Unmarked numbers belong to inactive results. The source made the active and inactive calls. Calls follow the shape of the dose curve; as a rule, active = well fitted cell-killing curve with a large enough effect; inconclusive = small, poorly fitted or top-dose-only effect; inactive = flat fitted curve, though single readings scatter.
# Assay: Confirmation and Secondary Assay for Modulators of Hemoglobin Beta Chain Splicing at IVS2 654 locus: Cytotoxicity
# Details: HBB IVS2-654 splicing reporter cells; series mostly up to 46.1 µM; activity change, negative = cytotoxicity: at the top concentration
# From the text: NIH Chemical Genomics Center [NCGC]
# NIH Molecular Libraries Screening Centers Network [MLSCN]
# PI Name: Dr. Ryszard Kole
# Modulation of Alternative Splicing as Therapy
# Abnormal splicing is associated with a number of diseases, including cancer and genetic diseases such as cystic fibrosis, muscular dystrophy and beta-thalassemia. Alteration of disease associated splicing patterns provides a promising target for treatment. […] Mutations in the second intron of the b-globin gene at positions 654 or 705 are clinically relevant and cause mis-splicing which results in an out of frame gene product.
# Examination of toxicity of select compounds in EGFP-654 HeLa Cells
# HeLa cell lines were stably transfected with a construct in which the EGFP (enhanced green fluorescent protein) cDNA was interrupted by the second intron of the beta-globin gene (IVS2-654). The ISV2 intron contains mutations which cause mis-splicing of EGFP and premature termination of EGFP which results in a nonfluorescent protein product. […] Expression of the transgene was driven by the CMV promoter. Compounds, and related structures identified in the primary screen as potential splicing modulation were examined for their effects on cell toxicity in this follow up assay .
# NCGC Assay Protocol Summary:
# Toxicity Screening. Freshly thawed HeLa EGFP-654 cells were seeded in 5 ul of optimem media (Invitrogen) containing 2 % fetal calf serum (Hyclone) and 1x penicillin/streptomycin (Invitrogen) at a concentration of 500 cells per well in 1536-well plates. Cells were incubated overnight at 37C in 5% CO2. The next day, cells were treated with DMSO, 500 nM antisense ISV2 654 PNA control oligo, or library compound and allowed to grow at 37C in 5% CO2 for 2 days. Cells were treated with 5 ul/well of freshly prepared ATPlite (Perkin Elmer) and cells were allowed to lyse at room temperature for 5 minutes. Luminescence was captured on an Viewlux CCD imager (Perkin Elmer) using a 15 second integration time and cell death was measured by comparing compound treatments to DMSO treatment (no cell death).
# Keywords: Thalassemia, beta-thalassemia, beta-globin, EGFP, ISV2 654, ISV2 705, SSO, PNA, antisense, splicing, ATPlite, toxicity, MLSMR, MLSCN, NIH Roadmap, qHTS, NCGC
Compound,Potency,"activity change, negative = cytotoxicity [%]"
NC1=NC(S)C2N=CN=C2N1 (centres undefined),316 nM (active),–
Nc1nc(Cl)nc2c1ncn2[C@H]1C[C@H](O)[C@@H](CO)O1,–,-14.5
S=C1NC=NC2N=CNC12 (centres undefined),199 nM (active),–
OCC1OC(n2cnc3c(Cl)ncnc32)C(O)C1O (centres undefined),–,-9.7
N=c1ccn2c(n1)O[C@@H]1[C@@H](O)[C@H](CO)O[C@H]12,–,-14
Nc1ncnc2c1nc(Cl)n2C1OC(CO)C(O)C1O (centres undefined),–,6.51
Nc1ncnc2c1nc(Br)n2C1OC(CO)C(O)C1O (centres undefined),–,-26.4
CSc1ncnc2c1ncn2C1OC(CO)C(O)C1O (centres undefined),794 nM (active),–
Nc1nc(=O)n(C2OC(CO)C(O)C2O)cc1Cl (centres undefined),–,-10.6
Nc1ccn([C@H]2CC[C@@H](CO)O2)c(=O)n1,–,1.26
Cn1cnc([N+](=O)[O-])c1Sc1ncnc2nc[nH]c12,316 nM (active),–
O=c1[nH]c(=O)n(C2CC(O)C(CO)O2)cc1F (centres undefined),–,-25
Nc1ncn([C@@H]2O[C@H](CO)[C@@H](O)[C@H]2O)c(=O)n1,1260 nM (active),–
OCC1OC(n2cnc3c(=S)nc[nH]c32)C(O)C1O (centres undefined),3160 nM (active),–
